# The list is not random: actives were taken first. Their share in the collection is about 28%.
# CYP2C19 inhib: human CYP2C19 inhibition; P33261; CYP2C19 Supersomes, luciferin-H EGE luminescence, 30 min; inhibition, % at 5 µM; 21% of 96,000 active; AID 778;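 active = CYP2C19 inhibition above a set limit at 5 µM in the primary screen, cut at about 50% in these data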;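 also: plate controls were negative control wells for no effect and 2.5 mM tranylcypromine positive control for full effect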
# Target sequence (P33261 whole entry, looked up): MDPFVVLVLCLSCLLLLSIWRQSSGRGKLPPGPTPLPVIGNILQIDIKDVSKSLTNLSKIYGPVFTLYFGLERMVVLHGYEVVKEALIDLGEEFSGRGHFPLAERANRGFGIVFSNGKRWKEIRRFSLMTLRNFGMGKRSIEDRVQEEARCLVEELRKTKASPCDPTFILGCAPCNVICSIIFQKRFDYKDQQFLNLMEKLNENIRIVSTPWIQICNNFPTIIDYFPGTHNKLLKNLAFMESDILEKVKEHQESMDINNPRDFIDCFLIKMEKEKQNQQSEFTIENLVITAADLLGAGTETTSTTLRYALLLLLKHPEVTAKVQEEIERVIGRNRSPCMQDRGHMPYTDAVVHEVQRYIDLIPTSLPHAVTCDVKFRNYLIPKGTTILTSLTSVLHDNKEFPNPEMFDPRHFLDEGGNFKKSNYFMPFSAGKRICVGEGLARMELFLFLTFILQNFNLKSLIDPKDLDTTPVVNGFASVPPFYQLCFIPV
# Pyk2 oligo antag: Pyk2 (human) oligomerization antagonism; 0.83% of 99,000 active; Q14289; Q293 cells, Pyk2 FERM NanoBiT luminescence; hits give low values; z-score (the deposit names both 25 µM and 10 µM);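 active = Z-score of -3 or lower, scaled per plate to the spread of control and sample wells; inactive = z-score above -3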;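 also: negative z-score means lost luminescence so less FERM oligomerization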
# CYP2C9 activ: activators of human CYP2C9 | recombinant CYP2C9, luciferin-H conversion, luminescence; hits give high values; factor 1 = untreated enzyme, 0 = blocked | AID 1024 | activation factor at 5 µM | 1.4% of 96,000 active;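 active = activation factor of 2 or more for CYP2C9 at a 5 µM dose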;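 also: 0 = sulfaphenazole-blocked wells and 1 = vehicle-only wells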
# CYP2C9 inh: inhibitors of human CYP2C9; P11712; AID 777; CYP2C9 Supersomes, luciferin-H conversion, luminescence; inhibition, % at 5 µM; 20% of 96,000 active;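 active = blocking of liver enzyme CYP2C9 beyond about 50% at 5 µM, limit read from the data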
# CYP2C19 act: activators of human cytochrome P450 2C19; P33261; recombinant CYP2C19, luciferin-H EGE luminescence; hits give high values; 0 = fully inhibited enzyme, 1 = untreated enzyme; activation factor at 5 µM; 96,000 tested, under 10 active; AID 1025;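 active = activation factor of at least 2 at 5 µM in the primary screen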;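 also: 0 = wells with 2.5 mM tranylcypromine and 1 = vehicle-only wells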
# An asterisk follows results filed as active; nt = not tested or not shown.
SMILES,CYP2C19 inhib,Pyk2 oligo antag,CYP2C9 activ,CYP2C9 inh,CYP2C19 act
Cc1ccc(CNC(=O)C2CCCN(S(=O)(=O)c3c(C)noc3C)C2)cc1 (stereo not drawn),-13,-0.17,1,-4,1.1
Cc1ccc(-c2ccc(=O)n(CCC(=O)NCCN3CCCCC3C)n2)cc1 (stereo not drawn),-3,0.42,1,-3,1
O=C(O)CCNc1cc2ccccc2cc1C(=O)O,12,0,0.9,8,0.9
CN1/C(=C/C2CC(=O)N(c3ccc([N+](=O)[O-])cc3)C2=O)C(C)(C)c2ccccc21 (stereo not drawn),80*,0.2,0.8,19,0.2
O=C(NCCNC(=O)c1cc(OCC(F)(F)F)ccc1OCC(F)(F)F)Nc1ccccc1,22,-1.3,0.4,57*,0.8
COc1ccc(-c2noc(CCC(=O)NCCCN3CCC(C)CC3)n2)cc1,0,0.74,1,2,1
O=C(NC(NC1CCS(=O)(=O)C1)C(=O)c1cccs1)c1ccccc1 (stereo not drawn),99*,nt,0.3,69*,0
CCC1SC2=NC(C)=C(C(=O)OCCOC)C(/C=C/c3ccccc3OC)N2C1=O (stereo not drawn),78*,0.24,0.1,91*,0.2
Cc1ccc(N(CC(O)CN2CCCC2)S(=O)(=O)c2ccc(C)cc2)cc1 (stereo not drawn),10,0.38,1,-2,0.9
COc1cccc(CNCC(=O)N2C(C)CCCC2C)c1 (stereo not drawn),49,-0.01,0.9,12,0.5
COc1cccc(C(=O)NC2CCN(C(=O)N3CCCCC3)CC2)c1,7,1.4,0.9,6,0.9
CCCCN(C(=S)Nc1ccccc1)C1CCS(=O)(=O)C1 (stereo not drawn),4,-0.2,1.1,-10,1
Cc1noc(C)c1COC(=O)c1ccc2c(c1)S(=O)(=O)c1ccccc1C2=O,-7,-1.4,0.8,21,1.1
CS(=O)(=O)c1ccc2nc(NC(=O)CN3CCN(Cc4ccccc4)CC3)sc2c1,65*,0.29,0.7,30,0.3
CCOC(=O)C1=C(C)Nc2ccccc2N=C1NC(=O)c1cccc(S(=O)(=O)N(C)C)c1,27,-1.2,0.1,93*,0.7
O=S(=O)(c1ccc2nc(Cc3cccc(C(F)(F)F)c3)[nH]c2c1)N1CCOCC1,67*,-0.88,0.1,86*,0.3
Cc1ccccc1N(CC(=O)N/N=C/c1ccc(F)cc1)C(=O)c1ccccc1,80*,-1.5,0.1,95*,0.2
Cc1ccc2[nH]c(=O)c(C3=NN(C(=O)CCC(=O)O)C(c4cccs4)C3)c(-c3ccccc3)c2c1 (stereo not drawn),nt,1,nt,nt,nt
Cc1c(O)ccc2c3c(c(=O)oc12)CCC(C)C3 (stereo not drawn),93*,-0.97,0.9,12,0.1
CC1(C)Cc2c(C#N)c(SCCOc3ccccc3)nc(N3CCOCC3)c2CO1,89*,-1.6,0,99*,0.1
COCCn1c(C)cc(C(=O)CSc2nc(C)nc3sc4c(c23)CCC4)c1C,nt,0.33,nt,nt,nt
CCN(Cc1ccccc1)S(=O)(=O)c1ccc(C(=O)Nc2nnc(-c3ccccc3OC)o2)cc1,0,-3.9*,0.3,70*,1
O=C(Nc1ccncc1)c1ccccc1F,64*,-0.41,0.6,45,0.4
CCSc1ccccc1C(=O)NCc1ccc2c(c1)OCO2,99*,0.36,0.6,37,0
O=C(/C=N/O)NCCCn1ccnc1,5,-0.48,1,4,0.9
SMILES,CYP2C19 inhib,Pyk2 oligo antag,CYP2C9 activ,CYP2C9 inh,CYP2C19 act
O=C(COc1ccccc1)Nc1nn[nH]n1,-3,-0.74,0.9,7,1
Cn1c2c(c(=O)n(C)c1=O)C(c1cc3c(cc1Br)OCO3)CC(=O)N2 (stereo not drawn),-14,nt,1,-2,1.1
O=C(NCCCO)c1ccc2[nH]c3ccccc3c2c1,64*,-0.33,0.7,32,0.4
O=c1c2c(-c3ccccc3)csc2ncn1/N=C/c1c2ccccc2cc2ccccc12,15,0.23,0.2,85*,0.8
Cc1cc(C)c(C)c(OCC(=O)NCc2nc(-c3ccccc3)no2)c1,-4,0.08,1.1,-12,1
COc1cc(C2C(C#N)=C(N)Oc3n[nH]c(-c4ccncc4)c32)cc(OC)c1OC (stereo not drawn),18,-0.19,0.9,10,0.8
Cc1ccc(O)c(C2=NCCNC(C(F)(F)C(F)F)=C2)c1,33,-0.76,0.7,34,0.7
CNc1cc(CS(=O)c2ccccc2)nc(-c2ccccc2)n1 (stereo not drawn),93*,0.99,1,3,0.1
Cc1c(Cl)c(C(=O)NNC(=S)Nc2ccccc2)nn1C,78*,3.3,0.8,21,0.2
O=C1C(=O)N(CNc2ccccn2)c2ccccc21,9,0.24,1.1,-5,0.9
O=S(=O)(c1ccc(Cl)cc1)N1CCSC1c1ccco1 (stereo not drawn),98*,-0.05,0.5,51*,0
N#Cc1nc(-c2ccco2)oc1NCc1ccc(F)cc1,31,-0.97,0.2,82*,0.7
Brc1ccc(OCCCN2CCOCC2)cc1,78*,-0.95,1,3,0.2
Cc1cc(Br)ccc1NC(=O)CNC(=O)CN(C)Cc1nc2ccccc2c(=O)[nH]1,68*,0.17,0.4,63*,0.3
O=C(NNS(=O)(=O)c1ccc2ccccc2c1)c1cccnc1,nt,2.9,nt,nt,nt
CCCc1cc(O)c2c(C)cc(=O)oc2c1,nt,-1.9,nt,nt,nt
Cc1cc2nc(N)sc2cc1[N+](=O)[O-],-3,0.42,1,1,1
CCc1ccc2c(c1)c1nnc(NN)nc1n2CC,nt,-0.42,nt,nt,nt
C/C(N)=C(/C#N)C(=O)CSc1nnc(Cc2ccccc2F)n1N,42,1.4,1,-2,0.6
COCCNC(=O)c1ccccc1-c1nc(-c2ccccc2OC)no1,11,0.6,0.8,19,0.9
COc1ccc(S(=O)(=O)N(C)CC(=O)NCc2cccnc2)cc1,39,0.58,0.7,28,0.6
Cc1[nH]nc2c1-c1nc3ccccc3nc1C(C)(C)C2,68*,-0.57,0.6,38,0.3
COc1ccc(N(C(=O)C(C)C)S(=O)(=O)c2ccc(Cl)cc2)cc1,97*,-0.75,0.1,88*,0
CCOC(=O)c1c(C)c2c(n1C)CCC/C2=N\O,60*,0.31,0.7,33,0.4
COc1ccc(-c2ccc(C#N)c(SCC(=O)Nc3sc4c(c3C#N)CCC4)n2)cc1OC,42,0.26,0,98*,0.6
O=C(OCn1nnc2ccccc2c1=O)c1cccnc1Cl,59*,0.13,1,-4,0.4
Cc1ccc(S(=O)(=O)NCc2cccnc2)s1,37,-1,1,-1,0.6
CC1(C)Cc2cccc(OCC(=O)Nc3cc(C(F)(F)F)ccc3N3CCOCC3)c2O1,19,-2.4,0.5,51*,0.8

# Screening data from PubChem.
